The assay relates to PRMT1 (protein arginine N-methyltransferase 1). Kind of assay: PRMT1 binders on small-molecule microarrays, primary screen, biochemical, small-molecule microarray, 635 nm fluorescence (AID 1088). Conditions: small-molecule microarray binding, higher = more signal.
Regarding `OB1C=CCC(CCc2ccccc2)O1` (stereo not given), the composite z-score was -1.12.

The compound `CCCCCCc1nc(-c2ccc(-c3ccc(Cl)c(Cl)c3)o2)c(C)c2c1[Si](C(C)C)(C(C)C)OC2` returned a composite z-score of 0.337.

The compound `O=C1NC(=O)C2C1C=CC(C(O)C=Cc1ccc([N+](=O)[O-])cc1)N2Nc1ccc(Cl)cc1Cl` (stereo not given) came in with a composite z-score of 0.782.

For the compound `Cc1ccc(S(=O)(=O)N2C[C@@H](C(=O)O)[C@H](Sc3ccccc3)C[C@H]2c2ccccc2)cc1`, the composite z-score came out at 1.55.

In turn, `COC(=O)[C@@]1(Cc2ccccc2)[C@H]2c3cc(C(=O)N(C)C)n(CCc4c[nH]c5ccc(O)cc45)c3C[C@H]2CN1C(=O)c1ccccc1` returned a composite z-score of 0.937.

`C=CC[C@]1(C(N)=O)COC(c2ccc(OCCCO)cc2)=N1` gave a composite z-score of 0.322.

Compound `O=C(CS)NCCCCCNC(=O)[C@@H]1C[C@@H]2C(=O)NCC(=O)N2[C@@H]1c1ccc(O)cc1` had a composite z-score of 1.08.

Take `COc1cc(OC)c(C(O)C2C=CC3C(=O)NC(=O)C3N2Nc2ccccn2)cc1Br` (stereo not given): the composite z-score came to 1.49.

`NC(=O)[C@@]1(Cc2ccccc2)N=C(c2ccc(OCCCO)cc2)O[C@H]1c1ccccc1` registered a composite z-score of 0.439.

In turn, `C=CCN1C(=O)[C@]2(O[C@H](CCO)[C@@H]([Si](C)(C)c3ccc(OC)cc3)[C@@H]2C)c2cc(N(C=O)c3ccccc3)ccc21` came in with a composite z-score of 1.47.

Take `O=C(CS)NCCCCCNC(=O)[C@H]1C[C@H]2C(=O)NCC(=O)N2[C@H]1c1cccc(OCCO)c1`: the composite z-score is 0.151.

`CC(c1ccccc1)C(O)C1C=CC2C(=O)N(C)C(=O)C2N1NC(=O)OC(C)(C)C` (stereo not given) registered a composite z-score of 1.39.

As to `CO[C@H]1O[C@H](CO)[C@@H](OC(=O)Nc2ccccc2)[C@@H]2OC(=O)[C@@H](Cc3ccc4ccccc4c3)C/C=C/C[C@H](Cc3ccc4ccccc4c3)C(=O)O[C@@H]12`, the composite z-score stood at 1.47.

`CCCC[C@@H]1C[C@H]1[C@@H](NC(=O)c1cccnc1)c1ccc(Cl)cc1` showed a composite z-score of -2.81.

`[N-]=[N+]=NCc1ccccc1[C@@H]1OC(c2ccc(OCCCO)cc2)=N[C@]1(CCS(=O)(=O)c1ccccc1)C(N)=O` showed a composite z-score of 1.56.

The compound `COc1ccc(CCNC(=O)[C@@]2(c3ccc([N+](=O)[O-])cc3)CC(=O)N(CC34CC5CC(CC(C5)C3)C4)[C@@H]2c2ccc(CO)cc2I)cc1` showed a composite z-score of 1.54.

In turn, `COC(=O)[C@H](Cc1ccccc1)N[C@H](/C=C/C1CC1)[C@@H](O)Cc1ccccc1` showed a composite z-score of -0.108.

The compound `COc1ccc(C(O)C2C=CC3C(=O)N(C)C(=O)C3N2N(c2ccccc2)c2ccccc2)c2ccccc12` (stereo not given) yielded a composite z-score of 0.474.

Take `CC(C)(C)OC(=O)CC[C@]1(C(N)=O)N=C(c2ccc(OCCCO)cc2)O[C@H]1c1ccccc1`: the composite z-score turned out to be 0.735.

Consider `COC(=O)[C@@]1(Cc2ccccc2)[C@H]2c3cc(C(=O)N(C)C)n(Cc4ccc(OC)c(OC)c4)c3C[C@H]2CN1C(=O)c1ccccc1`, for which the composite z-score turned out to be 0.42.

Regarding `COCC(=C=CC[C@H](O)c1ccccc1OCCO)CCO`, the composite z-score turned out to be 0.43.

In turn, `[N-]=[N+]=NCc1ccccc1[C@@H]1OC(c2ccc(OCCCO)cc2)=N[C@]1(CCS(=O)(=O)c1ccccc1)C(=O)N1CCCCC1` had a composite z-score of 1.56.

For the compound `C=C(C)[C@@H]1CC=C(C(O)C2C=CC3C(=O)NC(=O)C3N2Nc2ccc(Cl)cc2Cl)CC1` (stereo not given in full), the composite z-score was 0.794.

`O=C(O)[C@H]1C[C@H]2C(=O)N3CCC[C@H]3C(=O)N2[C@H]1c1ccc(O)cc1` returned a composite z-score of -0.57.

`[N-]=[N+]=Nc1ccccc1C[C@]1(C(=O)NCC(O)CO)N=C(c2ccc(OCCCO)cc2)O[C@H]1c1ccccc1` (stereo not given in full): the composite z-score stood at 0.909.

On to `CC(C)OC(=O)C=C1C[C@@H](c2cccc(Cl)c2)O[C@@H](c2cccc(Cl)c2)O1`, for which the composite z-score was -0.341.

Take `COC(=O)[C@@]1(Cc2ccc(F)cc2)[C@H]2c3cc(C(=O)N(C)C)n(Cc4cc(C)n(C)n4)c3C[C@H]2CN1C(=O)c1ccccc1`: the composite z-score amounted to 1.02.

The compound `[N-]=[N+]=NCc1ccccc1C[C@@]1(C(=O)NCC(O)CO)N=C(c2ccc(OCCCO)cc2)O[C@@H]1c1ccccc1` (stereo not given in full) yielded a composite z-score of 0.303.

Consider `COC(=O)[C@@]1(Cc2ccc(OC)cc2)[C@H]2c3cc(C(=O)N4CCCC4)n(CCc4ccc(O)c(O)c4)c3C[C@H]2CN1C(=O)c1ccccc1`, for which the composite z-score was -0.445.

The compound `CC(c1ccccc1)C(O)C1C=CC2C(=O)N(c3ccccc3)C(=O)C2N1Nc1ccccc1` (stereo not given) yielded a composite z-score of 1.54.

Take `O=C1OCCC/C=C\[C@H]2OC34C=CCN(c5ccc6ccccc6c5)C(=O)[C@H]3N(CCCCCO)C(=O)[C@@H]4C12` (stereo not given in full): the composite z-score was -1.23.

Compound `C#CCN1[C@@H](Cc2ccc(O)cc2)C(=O)O[C@H](Cc2ccccc2)[C@@H]1/C=C/C1CC1` came in with a composite z-score of -0.193.

With `COCCCNC(=O)[C@@H]1c2ccccc2C(=O)N(Cc2ccccc2)[C@H]1c1ccc(CO)cc1`, the composite z-score was 0.726.

Compound `COc1cc2c(cc1O)C(c1cccs1)N(Cc1ccc([N+](=O)[O-])o1)CC2` (stereo not given) returned a composite z-score of 0.298.

Consider `C=C(CCCC)/C(=C/C[C@@H](OC(C)=O)c1ccccc1OCCO)c1cc(C(=O)OC)ccc1OC`, for which the composite z-score came to 0.252.

Values taken from PubChem BioAssay.
